# RGS16-Gao HTS = regulators of human RGS16-Galphao interaction; bead-based flow cytometry RGS16-Galphao binding, fluorescence; actives lie on both sides; 220,000 tested, 0.38% active; binding response (% of control), % at 10 µM;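 further: Galphao activated by GDP with aluminum fluoride before binding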
# Target sequence (O15492 whole entry, looked up): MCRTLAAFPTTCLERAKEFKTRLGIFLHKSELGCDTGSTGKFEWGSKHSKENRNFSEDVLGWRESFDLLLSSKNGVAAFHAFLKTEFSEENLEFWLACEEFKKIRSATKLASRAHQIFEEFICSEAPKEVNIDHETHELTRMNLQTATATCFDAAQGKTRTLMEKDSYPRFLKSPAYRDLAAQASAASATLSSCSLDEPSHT
# Target sequence (P09471 whole entry, looked up): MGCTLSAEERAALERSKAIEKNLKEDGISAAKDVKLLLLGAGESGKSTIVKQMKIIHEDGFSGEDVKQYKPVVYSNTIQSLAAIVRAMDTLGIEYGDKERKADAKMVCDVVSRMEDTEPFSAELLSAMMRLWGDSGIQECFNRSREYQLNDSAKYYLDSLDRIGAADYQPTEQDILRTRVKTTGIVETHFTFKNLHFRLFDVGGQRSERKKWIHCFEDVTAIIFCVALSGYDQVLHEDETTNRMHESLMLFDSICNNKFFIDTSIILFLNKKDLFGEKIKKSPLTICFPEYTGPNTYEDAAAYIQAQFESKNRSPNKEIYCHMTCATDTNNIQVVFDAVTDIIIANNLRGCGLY
# RGS4-Gao reg = human RGS4-Galphao interaction regulation. 220,000 tested, 0.33% active. binding response (% of control), % at 10 µM. Multiplexed bead flow cytometry, RGS4-Galphao binding; actives lie on both sides. AID 1415. P09471; in the data active means binding response below about 49% or above about 150%; inactive means in between;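 further: fluorescent Galphao activated with aluminum fluoride binding bead-coupled RGS4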
# Target sequence (P09471 whole entry, looked up): as above
# Avidin fluor = avidin bead compound fluorescence profile | Avidin beads, compound fluorescence 488/530 nm, flow cytometry; hits give high values | fluorescence (KMESF) at 10 µM | 220,000 tested, 0.38% active | AID 1775; in the data active means fluorescence above about 47
# RGS8-Gao reg = human RGS8-Galphao interaction regulation; 220,000 tested, 0.34% active; response (percent of control binding), % at 10 µM; multiplexed bead flow cytometry, RGS8-Galphao binding; actives lie on both sides; in the data active means response below about 60% or above about 140%; inactive means in between;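 further: Galphao activated as the GDP aluminium fluoride complex binding bead-coupled RGS8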
# RGS7-Gao = modulates binding of RGS7 to human Galphao | 220,000 tested, 0.35% active | P09471 | binding response (% of control), % at 10 µM | Multiplexed bead flow cytometry; actives lie on both sides; in the data active means binding response below about 49% or above about 150%; inconclusive means no clear call, values can overlap the other calls; inactive means in between;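 further: fluorescent Galphao held in activated GDP-AlF4 state binding bead-coupled RGS7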
# GSH bead fluor = compound fluoresces at 488/530 nm on GSH beads; GSH beads flow cytometry, compound fluorescence 488/530 nm; hits give high values; fluorescence (KMESF) at 10 µM; 190,000 tested, 0.25% active; AID 1776; in the data active means fluorescence above about 89;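 further: glutathione beads carrying GST-tagged Bcl family fusion proteins plus one bare bead set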
# RGS-Gao = modulates binding between human RGS4 and Galphao; shares compounds with RGS16-Gao HTS; multiplexed bead flow cytometry, RGS–Galpha-o binding; RGS4–Galpha-o binding response, % at 10 µM; 1,600 tested, 99% active;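 further: fluorescently labeled Galpha-o bound to GDP with aluminium fluoride binding biotinylated RGS beads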
# Avidin counter = biotin-avidin bead binding disruption counter-screen. shares compounds with RGS16-Gao HTS. streptavidin beads, fluorescein-biotin binding, flow cytometry. inhibition, % at 10 µM. 1,700 tested, under 10 active. AID 1783;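 active means inhibition above 50%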;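 further: median green fluorescence of gated singlet beads compared with DMSO control wells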
# RGS8-Gao confirm = RGS8-Galphao interaction regulation, single point confirmation; 1,700 tested, 3% active; shares compounds with RGS16-Gao HTS; AID 1836; bead-based flow cytometry RGS8-Galphao binding, fluorescence; actives lie on both sides; binding response (% of control), % at 10 µM; in the data active means binding response below about 72% or above about 130%; inactive means in between;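 further: Galphao activated as GDP AlF4 complex before binding bead RGS8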
# RGS7-Gao confirm = confirmation of regulators of human RGS7-Galphao interaction; shares compounds with RGS16-Gao HTS; bead-based flow cytometry RGS7-Galphao binding; actives lie on both sides; response (percent of control binding), % at 10 µM; 1,700 tested, 7.8% active; in the data active means response below about 75% or above about 130%; inactive means in between;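 further: fluorescent Galphao activated with GDP and aluminum fluoride binding bead-coupled RGS7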
# RGS16-Gao single = RGS16-Galphao interaction regulation, single point confirmation; shares compounds with RGS16-Gao HTS; bead-based flow cytometry, RGS16-Galphao binding; actives lie on both sides; response (% of control binding), % at 10 µM; 1,700 tested, 4% active; in the data active means response below about 74% or above about 130%; inactive means in between;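 further: Galphao activated as the GDP aluminium fluoride complex binding bead-coupled RGS16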
# RGS4-Gao single = confirmation of regulators of human RGS4-Galphao interaction. shares compounds with RGS16-Gao HTS. RGS4-Galphao binding, multiplexed bead flow cytometry; actives lie on both sides. 1,700 tested, 4% active. AID 1840. binding response (% of control), % at 10 µM; in the data active means binding response below about 74% or above about 130%; inactive means in between
# RGS19-Gao single = RGS19-Galphao interaction regulation, single point confirmation; response (percent of control binding), % at 10 µM; shares compounds with RGS16-Gao HTS; 1,700 tested, 5% active; bead-based flow cytometry RGS19-Galphao binding; actives lie on both sides; in the data active means response below about 50% or above about 160%; inactive means in between
# A number is an active result; 0 = inactive; ? = inconclusive; - = no result shown; + = active, no number; [ ] = remark or other dose. An excerpt weighted towards active compounds, which were near 1.2% of everything screened. Unless noted, how the calls were made is not given here.
SMILES,RGS16-Gao HTS,RGS4-Gao reg,Avidin fluor,RGS8-Gao reg,RGS7-Gao,GSH bead fluor,Avidin counter,RGS8-Gao confirm,RGS7-Gao confirm,RGS16-Gao single,RGS4-Gao single,RGS19-Gao single,others
Cc1ccc(S(=O)(=O)Nc2ccc(N3CCOCC3)cc2)cc1,-64,0,0,0,0,0,0,0,0,0,0,0,RGS-Gao=86
COC(=O)c1c(NC(=O)COC(=O)CCS(=O)(=O)c2ccc(C)cc2)sc(C)c1C,255[activator],0,0,0,0,0,0,0,139[activator],0,0,160[activator],RGS-Gao=92
O=C1CSC(=S)N1Cc1cccnc1,0,0,0,0,0,0,-,-,-,-,-,-,
O=C(CN1CCN(C(=O)c2ccco2)CC1)Nc1cccc([N+](=O)[O-])c1,0,0,0,0,0,0,-,-,-,-,-,-,
CC(NC(=O)c1ccc(S(=O)(=O)C(F)F)cc1)c1ccccc1 (stereo not drawn),0,0,0,0,?,0,-,-,-,-,-,-,
O=C(Cn1cnc2cc([N+](=O)[O-])ccc2c1=O)Nc1ccccc1-c1ccccc1,0,0,0,0,?,-,-,-,-,-,-,-,
CC(=O)Nc1ccccc1-c1nc2ccc(C(=O)N3CCN(c4cc(C)ccc4C)CC3)cc2[nH]c1=O,0,0,78,0,168[activator],0,0,0,74,0,0,0,RGS-Gao=111
Cc1cc(Cl)ccc1OCCCC(=O)NCCN1C(=O)S/C(=C\c2cccnc2)C1=O,0,0,0,0,0,0,-,-,-,-,-,-,
Cc1c(NC(=O)COC(=O)COc2ccc(Nc3ccccc3)cc2)c(=O)n(-c2ccccc2)n1C,0,0,0,140[activator],155[activator],0,-,-,-,-,-,-,RGS-Gao=143
O=C(Nc1ccccn1)NC1CCCCC1,-,198.9[activator],-,-,-,0,0,0,0,0,0,0,
CSc1ccc(C2C(C#N)=C(N)Oc3c2ccc(=O)c2c(C)oc(C)c32)cc1 (stereo not drawn),0,179.6[activator],93,0,254.3[activator],159,0,0,0,0,0,0,
O=C(O)c1cc(C(F)(F)F)nc2c(C(F)(F)F)cccc12,0,0,0,0,174.3[activator],0,-,-,-,-,-,-,RGS-Gao=142.6
CCOc1ccc(-n2c(=S)sc3c(=O)[nH]c(SCC(=O)C(C)(C)C)nc32)cc1,0,0,0,0,0,0,-,-,-,-,-,-,
O=C(CSc1nnnn1C1CCCCC1)Nc1ccc(F)cc1,0,0,0,0,0,0,-,-,-,-,-,-,
CCCCCOc1ccc(CSC(=N)N)cc1[N+](=O)[O-],0,42,0,0,49,0,0,0,0,0,0,0,
CCCCOc1ccc(-c2nc(=S)[nH][nH]2)cc1,0,0,0,-,0,0,0,0,0,0,0,0,
CCn1c(=O)c(C(=O)NCc2cccnc2)c(O)c2ccccc21,-,0,-,-,-,0,0,0,0,0,0,0,
O=[N+]([O-])c1cccc(-c2nc3ccccc3s/c2=N/O)c1,0,0,0,0,?,-,-,-,-,-,-,-,
CCC(CC)C(=O)NCCc1ccc(OC)cc1,-,238[activator],-,-,-,0,0,0,0,0,0,0,
O=C(O)C1CCCCC1C(=O)Nc1ccc(Cl)cc1Cl (stereo not drawn),0,0,0,0,0,0,-,-,-,-,-,-,
COc1ccc(Br)cc1/C=N/Nc1cccc(C(=O)O)c1,0,0,78,0,172[activator],0,0,0,64,0,0,0,RGS-Gao=112
Cc1ccc(-n2nnnc2SCC(=O)c2cc(C)n(CC3CCCO3)c2C)cc1 (stereo not drawn),0,0,0,0,0,0,-,-,-,-,-,-,
O=c1[nH]c2c(c(=O)[nH]1)CCC2,0,0,0,0,?,0,-,-,-,-,-,-,
CCn1c(SCC(=O)OCc2ccccc2)nc2c1c(=O)n(C)c(=O)n2C,0,0,0,0,0,0,-,-,-,-,-,-,
CCN(CC)c1ccc(NC(=O)c2cccc(F)c2)c(C)c1,0,45,0,53,40,0,0,0,0,0,0,0,
SMILES,RGS16-Gao HTS,RGS4-Gao reg,Avidin fluor,RGS8-Gao reg,RGS7-Gao,GSH bead fluor,Avidin counter,RGS8-Gao confirm,RGS7-Gao confirm,RGS16-Gao single,RGS4-Gao single,RGS19-Gao single,others
Cc1ccc(NC(=O)c2ccc(OCc3c(C)noc3C)cc2)cc1,0,22.8,0,52.9,?,-,0,0,0,0,0,0,
COCCn1c(C)cc(C(=O)COC(=O)c2ccc3ncsc3c2)c1C,-52.9,-46.2,0,47.2,14.7,0,0,0,0,0,0,0,
CS(=O)(=O)N(CC(=O)Nc1cccnc1)c1ccc2c(c1)OCCO2,0,0,0,0,0,0,-,-,-,-,-,-,
O=C(c1ccc(NC(=S)NCc2ccco2)cc1)N1CCOCC1,0,0,0,0,0,0,-,-,-,-,-,-,
Fc1ccc(C(Nc2ccccn2)c2c[nH]c3ccccc23)cc1 (stereo not drawn),0,0,0,141[activator],0,0,0,0,0,0,0,0,RGS-Gao=125
NC1=NC(c2ccccc2)N=C(Nc2ccccc2)N1 (stereo not drawn),-30,-58,0,0.9,?,-,0,0,0,0,0,0,
Cc1cccc(N=Cc2[nH]c3ccc(Br)c(Cl)c3c2O)c1,0,0,0,0,153[activator],0,-,-,-,-,-,-,RGS-Gao=142
CC(C(=O)c1c[nH]c(C(N)=O)c1)c1ncc(C(F)(F)F)cc1Cl (stereo not drawn),0,0,0,57.6,0,0,0,0,0,0,0,0,RGS-Gao=53.4
O=C(CSC(=S)N1CCCCC1)Nc1ncc2c(n1)CC(c1ccco1)CC2=O (stereo not drawn),0,181[activator],0,144[activator],?,-,0,0,0,0,0,0,
COc1ccc(OC(=O)Nc2ccc([N+](=O)[O-])cc2OC)cc1,0,39,0,48,?,-,0,0,0,0,0,0,
COC(=O)Nc1cc([N+](=O)[O-])ccc1OC,0,0,0,0,0,0,-,-,-,-,-,-,
O=C(O)[C@H]1Cc2ccccc2CN1S(=O)(=O)c1ccc(F)cc1,0,0,0,0,?,-,0,0,0,0,0,0,

# Screening data: PubChem BioAssay, NMMLSC
